15 compounds from PubChem BioAssay (NCI) can be followed below.

Experiment in all cases: NCI-60 one-dose screen, 48 h (100 = growth as untreated, 0 = no growth, -100 = all killed)
Holding throughout (settings): 10 µM unless noted

In experiment [1] the test system is HCT-15 colon.
The test system of experiment [2] is HT29 colon.
The test system of experiment [3] is SNB-75 CNS.
The test system of experiment [4] is SNB-19 CNS.
Experiment [5] relates to U251 CNS.
For experiment [6], the system named is PC-3 prostate.
Experiment [7] has as its system SK-MEL-5 melanoma.
Experiment [8] concerns UACC-62 melanoma.
Experiment [9] relates to LOX IMVI melanoma.
Experiment [10] concerns SK-MEL-28 melanoma.
The subject of experiment [11] is SK-MEL-2 melanoma.
In experiment [12] the test system is EKVX NSCLC.
Experiment [13] concerns SN12C renal.
In experiment [14] the test system is UO-31 renal.
For experiment [15], the system named is TK-10 renal.
The test system of experiment [16] is ACHN renal.
Experiment [17] relates to CAKI-1 renal.
The test system of experiment [18] is CCRF-CEM leukemia.
Experiment [19] concerns MOLT-4 leukemia.

Molecules are shown by their SMILES. About 83,000 compounds went through this panel and 20% of them were active in at least one assay; those are over-represented in the sample as a whole.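 Interpretation: 100, growth as untreated; towards 0, rising growth inhibition; 0, no net growth; 0 to -100, cell death. Compounds scoring below 10 were considered active.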 Values without a mark were called inactive. Calls of active or inactive are those of the source.

As for `Cc1cc2cc3cc(C)c(N)cc3[n+](C)c2cc1N`, the growth in experiment [1] is 31.8%; in [2], -16.8% (active); in [3], 38.3%; in experiment [4] it was 11.6%; in experiment [5] it was 6% (active); in [6], 8.84% (active). Also, the growth was 18.4% in [7]; 33% in experiment [8]; -4.56% (active) in experiment [9]; 21.7% in experiment [10]; -21.9% (active) in [11]; 14.3% in experiment [12]. Also, the growth in experiment [13] was 8.73% (active); in experiment [14] it was 14%; in [15], 16.2%; in experiment [16], 28.5%; in experiment [17], 52.7%; in [18], 18.8%. Besides, the growth in experiment [19] is 5.32% (active).

With `CC(C)Cc1ccc(C(C)C(=O)NCc2c[nH]c3ccc(Cl)cc23)cc1` (stereo not given), the growth in experiment [1] was 91.2%; in experiment [2] it was 111%; in experiment [3], 102%; in experiment [4], 96.2%; in experiment [5], 91.8%; in [6] it was 66.2%. The growth in [7] was 85.4%; in experiment [8] it was 66.6%; in experiment [9] it was 96%; in experiment [10], 94.6%; in experiment [11] it was 92%; in [12] it was 85.9%. The growth is 94% in experiment [13]; 65.4% in [14]; 107% in experiment [15]; 86.6% in [16]; 81.7% in experiment [17]; 73.8% in experiment [18]. The growth in [19] is 65.6%.

In the case of `COc1ccc(C2=C(c3ccccc3)c3ccc(OC(C)=O)cc3OC2(C)C)cc1`, the growth in experiment [1] is 80.4%; in [2], 105%; in experiment [3] it was 118%; in [4], 111%; in [5] it was 95.7%; in experiment [6], 72.4%. Moreover, the growth in [7] is 93.1%; in experiment [8], 83.5%; in experiment [9] it was 71.4%; in [10] it was 100%; in [11], 94.9%; in experiment [12], 82.3%. Besides, the growth was 93% in experiment [13]; 90.6% in experiment [14]; 116% in experiment [15]; 76.3% in experiment [16]; 67.8% in [17]; 50.3% in experiment [18]. In [19], the growth is 4.69% (active).

As to `CC(=O)O[C@]1(C(C)=O)CC[C@H]2[C@@H]3C=C(Cl)C4=CC(=O)CC[C@]4(C)[C@H]3CC[C@@]21C`, the growth in experiment [1] was 102%; in [2] it was 101%; in [3], 117%; in experiment [4], 98%; in [5] it was 106%; in [6], 96.1%. The growth in [7] is 109%; in [8], 90.6%; in experiment [9] it was 115%; in [10], 119%; in experiment [11], 98.6%; in [12] it was 107%. In addition, the growth in experiment [13] was 97.7%; in experiment [14], 93.8%; in experiment [15] it was 113%; in experiment [16] it was 108%; in [17] it was 94.6%; in [18], 95.3%. For the same compound, the growth in experiment [19] was 84.9%.

With `CCn1ccnc1C(=O)/C=C/c1ccc(CC(=O)Nc2ccc(F)cc2)cc1`, the growth in experiment [1] was 13.2%; in experiment [2], -27.6% (active); in [3] it was 6.23% (active); in [4], 14.9%; in experiment [5] it was 10.5%; in [6] it was 33%. Besides, the growth is 29.3% in experiment [7]; 55.6% in experiment [8]; 13.9% in experiment [9]; 79.8% in experiment [10]; 97.8% in experiment [11]; 55.2% in experiment [12]. Besides, the growth in [13] is 26.2%; in experiment [14], 39.8%; in experiment [15] it was 66.3%; in experiment [16] it was 63.6%; in [17], 34.1%; in experiment [18], 7.58% (active). Besides, in experiment [19], the growth is 24.2%.

On to `CC(=O)N1c2ccccc2NC2=C(C(=O)N(Cc3ccccc3)C2(C)C)C1c1ccco1` (stereo not given), for which the growth in experiment [1] is 15.7%; in experiment [2], 9.99% (active); in experiment [3], 16.8%; in [4], 23.6%; in experiment [5] it was 24.6%; in [6], 29.7%. Moreover, the growth in experiment [7] is 7.88% (active); in experiment [8], 21.2%; in experiment [9], 25.6%; in experiment [10], 57.3%; in experiment [11] it was 16.9%; in experiment [12], 35.4%. The growth is 35.9% in experiment [13]; 52.5% in experiment [14]; 54.9% in experiment [15]; 33.5% in [16]; 43% in [17]; 24.1% in [18]. Also, the growth in experiment [19] was 28.6%.

`COc1ccc(/C=N/C2=C(C#N)C(c3ccccc3[N+](=O)[O-])c3ccc4ccccc4c3O2)cc1` (stereo not given): the growth in experiment [1] was 75.3%; in experiment [2] it was 112%; in [3], 61.3%; in [4] it was 96.6%; in experiment [5], 101%; in experiment [6], 71.7%. For the same compound, the growth in [7] is 81.9%; in experiment [8], 81.1%; in [9], 90.3%; in [10], 113%; in [11], 92.8%; in [12], 72.1%. The growth in experiment [13] is 91.6%; in experiment [14], 64.8%; in experiment [15], 182%; in [16] it was 90.8%; in experiment [17], 68.3%; in [18], 106%. Moreover, the growth in [19] is 89.5%.

Turning to `Cc1ccc(S(=O)(=O)Nc2ccc(Cl)cc2)cc1`, the growth in [1] was 107%; in experiment [2], 112%; in [3] it was 82.7%; in experiment [4] it was 96.9%; in experiment [5], 96.4%; in experiment [6], 87.2%. The growth in experiment [7] was 106%; in experiment [8] it was 77.2%; in experiment [9], 95.1%; in [10], 97.2%; in [11], 135%; in experiment [12], 90.4%. Moreover, the growth is 94.3% in experiment [13]; 82.1% in [14]; 118% in experiment [15]; 99.8% in [16]; 82.3% in [17]; 95.8% in experiment [18]. Also, in experiment [19], the growth was 105%.

For the compound `Cc1cc2nc(-c3ccccc3)c(-c3ccccc3)nc2cc1C`, the growth in experiment [1] is 98.1%; in [2], 116%; in experiment [3], 114%; in [4], 104%; in [5], 105%; in experiment [6], 106%. Also, the growth in experiment [7] was 92.4%; in experiment [8] it was 85.5%; in experiment [9], 100%; in experiment [10], 105%; in experiment [11], 107%; in experiment [12] it was 89.2%. Besides, the growth in [13] is 92.8%; in [14] it was 113%; in experiment [15] it was 125%; in [16] it was 114%; in [17], 98.7%; in [18], 99.4%. The growth in [19] is 89%.

Turning to `CCCCCN1C=C/C(=C\C(=O)N(C)c2cccc3ccccc23)c2ccccc21`, the growth is 101% in [1]; 90% in experiment [2]; 103% in [3]; 99.7% in [4]; 95.8% in experiment [5]; 94.4% in experiment [6]. Besides, the growth in [7] was 98.3%; in [8], 87.4%; in experiment [9] it was 97.8%; in experiment [10] it was 107%; in experiment [11], 109%; in experiment [12], 89.1%. In addition, the growth in [13] is 100%; in experiment [14], 82.5%; in experiment [15], 105%; in experiment [16] it was 104%; in experiment [17] it was 89.8%; in experiment [18], 89.5%. Further, the growth in [19] was 99%.

Take `O=C1Nc2cc(-c3ccncc3)ccc2/C1=C/c1ccc[nH]1`: the growth is 72.3% in experiment [1]; 88.8% in experiment [2]; 89.3% in [3]; 97% in [4]; 91.7% in experiment [5]; 88.1% in [6]. For the same compound, the growth in experiment [7] is 77.9%; in experiment [8], 111%; in [9], 98.8%; in experiment [10] it was 69.6%; in [11], 106%; in experiment [12], 46.9%. The growth in experiment [13] was 99.5%; in experiment [14] it was 73.7%; in [15] it was 95.7%; in experiment [16], 54%; in experiment [17], 87.9%; in experiment [18], 104%. Also, the growth in [19] is 96.4%.

Regarding `NC(=O)CN1CCN(c2ccccc2Cl)CC1`, the growth is 107% in experiment [1]; 101% in experiment [2]; 119% in experiment [3]; 118% in experiment [4]; 111% in experiment [5]; 105% in [6]. Besides, the growth in [7] is 110%; in experiment [8] it was 113%; in experiment [9] it was 109%; in experiment [10], 110%; in experiment [11] it was 92.4%; in experiment [12], 108%. For the same compound, the growth in experiment [13] was 109%; in [14] it was 82.7%; in experiment [15], 116%; in experiment [16], 103%; in experiment [17], 96.4%; in experiment [18], 115%. In addition, the growth in experiment [19] was 111%.

With `CCc1c(Nc2ccc(C)cc2)nc(N)[nH]c1=O`, the growth is 103% in experiment [1]; 100% in experiment [2]; 87% in [3]; 98.9% in experiment [4]; 101% in experiment [5]; 95.4% in [6]. Besides, the growth in [7] is 102%; in [8], 87.2%; in [9] it was 105%; in experiment [10], 101%; in experiment [11], 98.1%; in [12], 92.1%. Further, the growth was 92.4% in [13]; 85.8% in experiment [14]; 104% in [15]; 103% in [16]; 91.7% in experiment [17]; 104% in experiment [18]. Moreover, the growth in experiment [19] was 101%.

Consider `COc1cc2nc(-c3ccc(C(F)(F)F)cc3)cc(OCCCN3CCCCC3)c2cc1OC`, for which the growth in experiment [1] was 9.99% (active); in [2] it was 15.8%; in experiment [3], -10.6% (active); in experiment [4], 62.5%; in experiment [5] it was 49.6%; in [6] it was 43.2%. For the same compound, the growth is 15.5% in experiment [7]; -34.7% (active) in experiment [8]; -28.5% (active) in [9]; 51.4% in experiment [10]; 61.4% in experiment [11]; 69.4% in [12]. In addition, the growth was 45.7% in experiment [13]; 30.5% in experiment [14]; 105% in [15]; 38.2% in [16]; 0.476% (active) in experiment [17]; 42.4% in experiment [18]. In [19], the growth is 35.8%.

Turning to `CCOc1ccc(/C=N/Nc2cc(C)nc3ccc(Cl)cc23)cc1`, the growth in experiment [1] is -0.545% (active); in experiment [2], 26.9%; in experiment [3], 101%; in experiment [4], 76.1%; in [5], 8.99% (active); in experiment [6], 71.2%. Further, the growth in experiment [7] was 66.2%; in experiment [8], 68.2%; in experiment [9], -85.6% (active); in experiment [10], 28.2%; in [11], 91%; in experiment [12], 81.7%. Moreover, the growth in experiment [13] is -26% (active); in experiment [14], 47.6%; in experiment [15], 121%; in [16], 51.2%; in experiment [17] it was 78.2%; in experiment [18] it was 0.25% (active). The growth in [19] was -30.5% (active).
